# The list is not random: actives were taken first. Their share in the collection is about 1.6%.
# eIF4H inh: inhibitors of RNA binding by human eIF4H; Q15056; eIF4H fluorescence polarization binding assay; inhibition, % at 35 µM; 290,000 tested, 0.94% active; AID 2012;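 further: calls also rest on retests at 20 µM and on dose response follow-up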
# PERK inh: blocks human PERK kinase. inhibition, % at 5.6 µM. 220,000 tested, 0.17% active. Q9NZJ5. CHO PERK-DD fusion, SEAP luminescence translation reporter;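 active means inhibition above the mean inhibition of all tested compounds plus 3 SD, set separately per screening campaign, cut at about 2.9% in these data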;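 further: PERK kinase domain activated by AP20187 dimerizer at 100 nM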
# Target sequence (Q9NZJ5 whole entry, looked up, the tested form may be a part): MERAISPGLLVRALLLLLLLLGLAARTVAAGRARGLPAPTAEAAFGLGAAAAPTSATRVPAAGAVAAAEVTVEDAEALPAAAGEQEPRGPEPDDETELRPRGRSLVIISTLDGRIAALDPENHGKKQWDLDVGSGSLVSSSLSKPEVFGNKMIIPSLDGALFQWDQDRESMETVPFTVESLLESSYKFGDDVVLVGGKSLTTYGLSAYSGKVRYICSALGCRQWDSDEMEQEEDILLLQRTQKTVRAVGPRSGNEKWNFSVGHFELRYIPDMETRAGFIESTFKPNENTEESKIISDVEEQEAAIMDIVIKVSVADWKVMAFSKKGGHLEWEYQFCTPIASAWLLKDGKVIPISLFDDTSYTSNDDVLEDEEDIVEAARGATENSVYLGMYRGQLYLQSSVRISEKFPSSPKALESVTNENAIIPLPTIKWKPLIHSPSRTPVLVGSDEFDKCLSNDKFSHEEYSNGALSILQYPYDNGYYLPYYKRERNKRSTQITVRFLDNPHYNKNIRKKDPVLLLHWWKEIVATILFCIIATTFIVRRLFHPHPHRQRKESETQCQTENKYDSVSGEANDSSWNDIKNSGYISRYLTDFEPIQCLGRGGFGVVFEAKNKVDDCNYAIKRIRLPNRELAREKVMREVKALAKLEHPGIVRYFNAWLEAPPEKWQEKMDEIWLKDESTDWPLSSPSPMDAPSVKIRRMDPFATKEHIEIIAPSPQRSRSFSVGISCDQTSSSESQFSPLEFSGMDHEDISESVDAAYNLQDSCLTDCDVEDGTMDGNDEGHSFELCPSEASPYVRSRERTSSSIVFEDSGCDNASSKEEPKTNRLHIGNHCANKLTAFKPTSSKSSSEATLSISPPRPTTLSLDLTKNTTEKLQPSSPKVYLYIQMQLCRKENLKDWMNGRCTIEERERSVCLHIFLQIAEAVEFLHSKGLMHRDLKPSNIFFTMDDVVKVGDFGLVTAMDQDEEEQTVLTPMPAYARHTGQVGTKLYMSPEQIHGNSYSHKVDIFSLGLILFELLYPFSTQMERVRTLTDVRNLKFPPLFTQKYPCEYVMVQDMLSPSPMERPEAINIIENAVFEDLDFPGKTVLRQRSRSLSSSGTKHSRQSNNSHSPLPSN
# MLLE-PAM2 inh: blocks PAM2 peptide binding to the PABP1 MLLE domain. GST-MLLE / FITC-PAM2 fluorescence polarization. inhibition, % at 20 µM. 360,000 tested, 0.36% active. AID 588489; in the data active means inhibition above about 35%, passing the limit was not always enough
# PABP polyA inh: blocks human PABP binding to poly(A) RNA. inhibition, % at 35 µM. AID 2014. fluorescence polarization. 290,000 tested, 1% active. P11940;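 further: calls also rest on retests at 20 µM and on dose response follow-up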
# eIF4E 4G PPI: inhibitors of eIF4E and eIF4G interaction in translation initiation | inhibition, % at 21.7 µM | P63073+Q04637 | TR-FRET eIF4E-eIF4GI(517-606) binding, 2 h | 220,000 tested, 0.37% active | AID 782;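 active means inhibition above about 30%, limit read from the data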
# A number is an active result; – = inactive; ? = inconclusive; · = no result given; + = active, no number; [ ] = remark or other dose. Unless noted, how the calls were made is not given here.
SMILES,eIF4H inh,PERK inh,MLLE-PAM2 inh,PABP polyA inh,eIF4E 4G PPI
COc1cc(/C=N/NC(=O)CSc2n[nH]c(=O)[nH]c2=O)cc(OC)c1O,–,–,–,52.3,–
CC(=O)c1ccc(NC(=O)CC2Nc3cccc4cccc(c34)NC2=O)cc1 (stereo not drawn),?,–,–,?,–
COCCNC(=O)C1CC(c2ccc(F)cc2)=NO1 (stereo not drawn),–,–,–,–,–
O=C1OC2(CCCC2)OC(=O)C1=Cc1c[nH]c2ccccc12,?,–,–,109,–
Cc1ccc(C(=O)NCCCNCCCNC(=O)c2ccc(C)nc2)cn1,–,–,–,–,–
Cc1ccc(-c2nc(N)sc2CC(=O)OCC(=O)NCCC(C)C)cc1,119,–,–,–,–
CCNC(=S)NS(=O)(=O)c1ccc(CC)cc1,–,–,–,–,–
CCC1CCCCN1CCCNS(=O)(=O)c1ccc2c(c1)oc(=O)n2C (stereo not drawn),–,·,–,34,·
O=C(O)CNC(=O)/C(=C/c1ccco1)NC(=O)/C=C/c1ccccc1,53,–,–,+,–
CN(C1CCCCC1)S(=O)(=O)c1ccc(NC(=S)NC(=O)c2cccs2)cc1,–,–,42.8,–,–
O=C(N/N=C/c1c[nH]c2ccccc12)C1COc2ccccc2O1 (stereo not drawn),–,–,–,–,48
CC(C)(C)NC(=S)N/N=C\c1ccc(-c2ccc([N+](=O)[O-])cc2)o1,–,–,–,–,–
COc1ccc(C(=O)Cc2ccccc2)cc1OC,–,4.8,–,–,–
CSCC(C)N1CCC(Oc2cccc(C(=O)NCc3ccccn3)c2)CC1 (stereo not drawn),–,·,43,–,·
CC(=O)c1cc2c(cc1N/C(=N/S(=O)(=O)c1ccc(C)cc1)c1ccc(Cl)cc1)OCO2,–,–,–,–,–
O=C1C2C3C=CC(C3)C2C(=O)N1Cc1ccccc1 (stereo not drawn),–,–,–,–,–
Cc1nc(N2CCN(c3ccccc3O)CC2)c2c(-c3ccccc3)csc2n1,100.4,·,–,71.4,·
Cc1ccc(CNC(=O)C(=O)Nc2nccs2)cc1,–,–,–,–,–
Cn1cc(/C=C(\C#N)C(=O)Nc2ncc(Cc3ccc(Cl)cc3)s2)c2ccccc21,62.9,–,–,+,–
N=C1/C(=C\c2ccc(-c3cccc(Cl)c3)o2)C(=O)N=C2SC=C(c3ccccc3)N12,–,–,–,–,–
Cc1cccn2c(=O)c(/C=C(\C#N)C(N)=O)c(N3CCN(Cc4ccc5c(c4)OCO5)CC3)nc12,–,–,–,–,–
C/C(CC(=O)Nc1cc(C)ccn1)=N\NC(=O)c1ccccc1C,–,–,–,25,–
COc1ccc(CCNC(=O)C2CCN(C(=O)c3ccc(Cl)cc3)CC2)cc1OC,–,·,–,–,·
Cc1ccc(-c2csc3ncn(CC#N)c(=O)c23)cc1,–,–,–,–,–
Cc1ccccc1Cn1c(C)cc(C)c(C#N)c1=O,+,–,–,93,–
SMILES,eIF4H inh,PERK inh,MLLE-PAM2 inh,PABP polyA inh,eIF4E 4G PPI
O=C1CCNc2c(Cl)cc(Cl)cc21,51.3,–,–,–,–
Cc1ccc(C2CC2C(=O)NNC(=S)Nc2ccc(Cl)cc2)cc1 (stereo not drawn),–,–,44.1,–,–
Nc1cc(-c2ccc(Br)cc2)nn1Cc1ccccc1,–,–,–,–,–
C[N+](C)(C)c1ccc(/C=N/Nc2nc(Cl)c(C#N)c(Cl)c2Cl)cc1,–,–,–,–,30.1[fluorescence artefact?]
COC(=O)c1ccccc1NC(=O)COC(=O)/C=C/c1ccco1,53,–,–,–,–
COC(=O)CCC(=O)OC1(C)C(=O)C=C2C=C3CCCN3C=C2C1=O (stereo not drawn),107,·,–,60,–
O=C(O)CC(C(=O)O)c1ccc(OCCCCOc2ccc(C(CC(=O)O)C(=O)O)cc2)cc1 (stereo not drawn),100.6,·,–,68.0,·
O=C(c1ccco1)N1CCN(C(=O)c2cc(-c3ccccn3)nc3ccc(Cl)cc23)CC1,99.9,–,–,–,–
O=C(c1cc2c(s1)CCCC2)N1CCN(Cc2ccc3c(c2)OCO3)CC1,–,–,–,–,–
CC(=O)C(C(c1ccccc1)N1CCOCC1)N1CCOCC1 (stereo not drawn),·,·,–,·,·
Cc1ccc2[nH]c3c(=O)n(CC(=O)NCc4ccco4)ncc3c2c1,58.7,·,–,–,·
CC(=O)Nc1ccc2c(c1)OCCO2,–,–,–,–,·
CC(C)c1ccc(S(=O)(=O)/N=C2/C=C(Sc3ncn[nH]3)C(=O)c3ccccc32)cc1,–,–,–,–,–
COc1cccc(N=C2NC(=O)/C(=C/c3cc([N+](=O)[O-])ccc3O)S2)c1,–,·,–,–,·
O=C(c1ccccc1)c1ccccc1N1C(=O)C=CC1=O,–,–,39.2,–,–
CC(=O)N1c2ccccc2[C@@H](C)[C@@H]1C,·,·,–,·,·
COc1nc(C)cc(C)c1S(=O)(=O)c1ccc(Cl)cc1,–,·,–,–,·
CCc1nnc(NC(=O)CSc2ccc(-c3ccco3)nn2)s1,95.3,–,–,+,–
Cc1sc(NC(=O)CSc2nnc(-c3ccc(F)cc3)o2)c(C#N)c1C,66.3,–,–,65.2,–
N#C/C(=N\Nc1cccc2ccccc12)c1nnc2n1CCCCC2,86,–,–,+,–
O=C(NCc1ccc(N2CCCC2=O)cc1)c1cn(Cc2ccccc2)nn1,–,–,–,–,–
Cc1ccc(C)c(-c2cc(C(=O)Nc3cccnc3)c3ccccc3n2)c1,–,·,–,–,·
COc1ccc(CN(CC(=O)NCc2ccc(F)cc2)C(=O)c2ccco2)cc1,–,·,–,–,·
Oc1ccc(C=Nc2ccccc2-c2nc3ccccc3[nH]2)c(O)c1,–,–,–,–,–
N/C(=N\OC(=O)c1ccccc1Br)c1cccc([N+](=O)[O-])c1,–,·,–,–,·
SMILES,eIF4H inh,PERK inh,MLLE-PAM2 inh,PABP polyA inh,eIF4E 4G PPI
Cc1cc2sc3ccc(C#CC4(O)CCCCC4)cc3c(=O)c2cc1C,·,·,–,·,·
CCOC(=O)c1c(-c2ccccc2)csc1NC(=O)/C(C#N)=C/c1ccc(O)c(OC)c1,?,–,–,+,–
CCN(CC)Cc1c(O)ccc2c1O/C(=C\C=C\c1ccccc1)C2=O,?,–,–,?,–
CCN(CC(=O)NCc1ccc(Cl)cc1)C(=O)NCc1ccc(Cl)cc1,–,·,–,–,·
O=C(/C=C/c1cccc([N+](=O)[O-])c1)N1CCN(c2ccccc2F)CC1,–,–,–,–,–
O=C(CC1SC(N2CCOCC2)=NC1=O)Nc1cc([N+](=O)[O-])ccc1Cl (stereo not drawn),?,–,–,63.9,–
Cn1ccc(CC(=O)N2CCC(N3CCC(C(=O)N4CCCC4)CC3)CC2)c1,51.9,–,–,23.8,–
CC(C(=O)N(C)C1CCS(=O)(=O)C1)N1C(=O)/C(=C/c2ccco2)SC1=S (stereo not drawn),–,·,–,–,·
CCOC(=O)c1c(NC(=O)Cn2ccsc2=N)sc(C)c1C,–,–,–,–,–
CN1CCCN(Cc2ccccc2C(F)(F)F)CC1,–,–,–,–,94
CCOC(=O)CCNC(=O)Nc1cc2nc(C)n(Cc3cccc(Cl)c3)c2nc1C,–,·,–,–,·
CCOC(=O)c1c(-c2ccc(-c3ccccc3)cc2)csc1NC(=O)C1C2CCC(O2)C1C(=O)O (stereo not drawn),?,–,–,–,–
Cc1ccc(-n2ncc3c(SCC(=O)NNC(=O)C(C)C)ncnc32)cc1,–,·,–,–,·
